Some structures have more than one record in an assay (separate samples or runs), and their calls can disagree. Calls of active or inactive are those of the source. How the source made its calls: active means hit-call score of the fitted dose curve at least 0.9, where 1 is the maximum; inactive means score below 0.9.
Assay: ATG_AP_2_CIS: Attagene CIS-FACTORIAL HepG2 Assay for human Activator Protein 2 (AP-2) (AID 2282932)
Settings: HepG2 AP-2 cis-reporter, Attagene transcription factor profiling; actives raise or lower the signal
Description: ATG_CIS is a cell-based, multiplexed-readout assay that uses HepG2, a human liver cell line, with measurements taken at 24 hours after chemical dosing in a 24-well plate.ATG_AP_2_CIS is one of 52 assay component(s) measured or calculated from the ATG_CIS assay. It is designed to make measurements of mRNA induction, a form of inducible reporter, as detected with fluorescence intensity signals by Reverse transcription polymerase chain reaction (RT-PCR) and Capillary electrophoresis technology.Data from the assay component ATG_AP_2_CIS was analyzed into 1 assay endpoint. This assay endpoint, ATG_AP_2_CIS, was analyzed with bidirectional fitting relative to DMSO as the negative control and baseline of activity. Using a type of inducible reporter, measures of mRNA for gain or loss-of-signal activity can be used to understand the reporter gene at the transcription factor-level as they relate to the gene TFAP2A and TFAP2B and TFAP2D. Furthermore, this assay endpoint can be referred to as a primary readout, because this assay has produced multiple assay endpoints where this one serves a reporter gene function. To generalize the intended target to other relatable targets, this assay endpoint is annotated to the dna binding intended target family, where the subfamily is basic helix-turn-helix leucine zipper.
Human liver HepG2 cells are transiently transfected with multiple reporter transcription units (MRTUs) in 6-well plates using FuGene 6 reagent (Roche; 3 ml FuGene/1 mg DNA). The MRTU constructs are regulated by a cis-regulating element (promoter). […] A major difference between the CIS and TRANS system is that in CIS activities of endogenous TFs are measured, whereas the TRANS assay evaluates changes in activities of exogenous, chimeric NR-Gal4 proteins. […] At the end of 24 hour incubation, total RNA was isolated using TriZol reagent (Invitrogen). The isolated RNA is then reverse-transcribed using oligo(dT) primer and Mo-MLV reverse transcriptase (Invitrogen) with DNAse I (Ambion) treatment for 30 min. The one-tenth of the produced cDNA was amplified by PCR using Taq DNA polymerase (Invitrogen) and two reporter sequence-specific primers. The PCR products were fluorescently labeled by primer extension with 6-arboxyfluorescein (6-FAM) 5'-labeled reporter sequence-specific primer (2 min at 95 C, 20 s at 68 C and 10 min at 72 C) and these products were digested with 5U of HpaI (New England Biolabs) for 2h at 37 C. The fragments were purified using Qiaquick PCR columns (Qiagen), analyzed on an ABI 3130xL genetic analyzer (Applied Biosystems) with peak positions identified by using a set of X-rhodamine (ROX)-labeled MapMarker1000 molecular weight standards (BioVentures). The raw capillary electrophoresis data was processed using Attagraph software (Attagene).

SMILES | outcome | AC50
CCCCCCCCCC[N+](C)(C)[O-] | inactive | –
CCCCC(CC)COC(=O)CCCCCCCC(=O)OCC(CC)CCCC (stereo not given) | inactive | –
CC(=O)S[C@H](C(=O)N[C@H]1Cc2ccccc2[C@H]2CCC[C@@H](C(=O)O)N2C1=O)C(C)C | inactive | –
CC1(C)C(=O)NC(=O)N1CO | inactive | –
C#CC(O)C(CC)CCCC (stereo not given) | – | 163 µM (active)
Oc1ccc(O)cc1 | – | 28.8 µM (active)
CCCCCCCCCCCCCCOS(=O)(=O)O | inactive | –
CC(C)OC(=O)C(C)(C)Oc1ccc(C(=O)c2ccc(Cl)cc2)cc1 | inactive | –
CC(N)=O | inactive | –
O=C1O[C@H]([C@H](O)CO)C(O)=C1O | inactive | –
Oc1ccccc1O | inactive | –
CO[C@@H]1COCC[C@@H]1N[C@@H]1CC[C@@](C(=O)N2CCc3ncc(C(F)(F)F)cc3C2)(C(C)C)C1 | inactive | –
O=C(N[C@@H](c1ccccc1)[C@@H]1CCCCN1)c1cccc(C(F)(F)F)c1Cl | – | 33 µM (active)
CCc1nc(N)nc(N)c1-c1ccc(Cl)cc1 | inactive | –
CCCCCCC(CCCCCCCCCCC(=O)OCC(COC(C)=O)OC(C)=O)OC(C)=O (stereo not given) | inactive | –
O=C(O)CN(CC(=O)O)CC(=O)O | inactive | –
CC(C)(O)c1ccc(CNC(=O)c2cccnc2Oc2ccc(F)cc2)cc1 | inactive | –
O=C(NS(=O)(=O)/C=C/c1cccs1)c1ccc(F)cc1Br | inactive | –
Cc1cc(SC2=C(O)C[C@@](CCc3ccc(N)cc3)(C(C)C)OC2=O)c(C(C)(C)C)cc1CO | inactive | –
CC(=O)CC(c1ccccc1)c1c(O)c2ccccc2oc1=O (stereo not given) | inactive | –

SMILES | outcome | AC50
C=CCc1ccc(OC)c(OC)c1 | inactive | –
Cc1cc(Cc2ccc(N)c(C)c2)ccc1N | inactive | –
CCCCC(CC)COP(=O)(OCC(CC)CCCC)OCC(CC)CCCC (stereo not given) | inactive | –
C=CCCCCCCCCCCCC | inactive | –
O=C1OC(c2ccc(O)cc2)(c2ccc(O)cc2)c2ccccc21 | – | 48.1 µM (active)
O=Cc1ccccc1C=O | inactive | –
NC=O | inactive | –
COC(=O)CCCC(=O)OC | inactive | –
COc1ccc(C(=O)Nc2nc3ccccc3c(NCc3ccccc3)c2C#N)cc1 | inactive | –
CCCC(=O)O | inactive | –
NC1CCCCC1 | inactive | –
CCC(C)N(C)C(=O)c1cc2ccccc2c(-c2ccccc2Cl)n1 (stereo not given) | inactive | –
O=C1NC(=O)C(c2ccccc2)(c2ccccc2)N1 | inactive | –
Cc1ccc(C(C)(C)C)c(O)c1 | inactive | –
CCCCC(CC)CO (stereo not given) | inactive | –
O=C(Oc1ccccc1)c1cccc(C(=O)Oc2ccccc2)c1 | inactive | –
CCCCc1nc2cccnc2n1Cc1ccc(-c2ccccc2-c2nnn[nH]2)cc1 | inactive | –
CCN(CC)CCOc1ccc(C(=C(Cl)c2ccccc2)c2ccccc2)cc1 | inactive | 11.4 µM (active)
NC(=Nc1ccccc1)Nc1ccccc1 | inactive | –

From PubChem BioAssay (EPA / NIEHS)
